Screens from PubChem.
KCC2 mod: KCC2 cotransporter modulators, thallium flux, primary screen, cell-based, HEK293 KCC2, FluoZin-2 fluorescence, MLSMR; 2.2% of 190,000 active; B-score of Tl+ flux slope (higher = more flux/activation; lower = inhibition) at 10 µM; Solute carrier family 12 member 5 (Homo sapiens), Q9H2X9; AID 1456, 2008; KCC2 cells, thallium flux FluoZin-2 fluorescence;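 active means thallium flux slope and its plate-corrected score both differing from the plate sample mean at a set confidence after two filtering rounds, in either direction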;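 further: slope of fluorescence scaled to starting intensity during 10 to 20 s after thallium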
S1P3 antag: S1P3 receptor antagonists, primary screen, cell-based. Sphingosine 1-phosphate receptor 3 (Homo sapiens), Q99500. CHO S1P3 NFAT-BLA reporter, FRET fluorescence, antagonist mode. inhibition, % at 4.98 µM. 0.27% of 170,000 active;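 active means inhibition above the plate cutoff, the mean inhibition of test wells on that plate plus 3 SD, cut at about 28% in these data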;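 further: cells challenged with S1P at its EC80 of 0.8 µM; blue over green emission ratio from cleaved BLA substrate after 4 h stimulation; 0% = S1P-stimulated wells and 100% = unstimulated DMSO-only wells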
PGE2 EP2 inh: human EP2 receptor antagonists, primary screen, TR-FRET cAMP, C6 glioma cells | Prostaglandin E2 receptor EP2 subtype (Homo sapiens), P43116 | C6 glioma cells expressing human EP2; cells stimulated with saturating PGE2 | inhibition, % at 25 µM | 0.52% of 260,000 active | AID 1422, 2008;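 active means percent inhibition above 40 after rounding to a whole number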;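 further: rat C6 glioma host cells with rolipram phosphodiesterase inhibitor present; the protocol text gives 20 µM as final concentration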
Target sequence (P43116 whole entry, looked up): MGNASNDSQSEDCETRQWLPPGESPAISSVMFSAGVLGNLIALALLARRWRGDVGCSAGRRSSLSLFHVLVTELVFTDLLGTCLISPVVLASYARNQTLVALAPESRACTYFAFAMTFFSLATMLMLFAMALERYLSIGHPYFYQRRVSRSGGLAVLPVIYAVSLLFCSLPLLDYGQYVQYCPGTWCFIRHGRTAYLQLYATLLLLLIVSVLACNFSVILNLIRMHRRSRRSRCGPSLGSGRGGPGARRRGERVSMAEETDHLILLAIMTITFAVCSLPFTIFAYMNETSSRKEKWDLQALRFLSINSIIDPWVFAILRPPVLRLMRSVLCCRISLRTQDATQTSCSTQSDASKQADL
EP2 mod: EP2 receptor modulators, cAMP readout, primary screen, cell-based, HTRF cAMP, PGE2 stimulation | EP2-expressing cells, cAMP HTRF FRET, PGE2 co-stimulation | induction, % at 25 µM | 0.83% of 260,000 active | AID 940, 2007;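 active means compounds whose cAMP rise, as percent of the full-agonist control response, exceeds 60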;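 further: rat C6 glioma line stably carrying human EP2 under a CMV promoter; the protocol text gives 20 µM as final concentration; 100% = response of wells given 1 µM PGE2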
Numbers without * were called inactive; · = no result shown. Hits are enriched below; roughly 3.1% of the tested compounds scored in any of these assays.

SMILES	KCC2 mod	S1P3 antag	PGE2 EP2 inh	EP2 mod
CN1/C(=C\C=Nc2ccccc2)C(C)(C)c2ccccc21	0.518	·	21.5	6.2
COc1cc2cc(c1Cl)N(C)C(=O)C[C@H](OC(=O)C(C)C)[C@]1(C)O[C@H]1[C@@H](C)[C@H]1C[C@](O)(NC(=O)O1)[C@@H](OC)/C=C\C=C(\C)C2	·	·	52.2*	23.2
COc1ccc(CC2C(=O)NC(=O)N(c3ccccc3)C2=O)c(OC)c1 (stereo not drawn)	·	74.4*	16.6	4.1
CCn1ncc(CN2C3CCC2CC(O)(c2ccccc2F)C3)c1C (stereo not drawn)	·	·	8.8	-21.6
COc1cc2c(cc1OC)[C@]13CCN4CC5=CCO[C@@H](CC(=O)O)[C@H]([C@H]5C[C@H]41)[C@@H]3N2	·	·	36.9	17.9
O=C1NC(=O)N(c2ccc3c(c2)OCO3)C(=O)/C1=C/c1cccs1	1.02	-17.0	92.1*	-84.2
Cc1nn(CCC#N)c2c1P(=S)(N1CCCC1)OC(c1ccc(F)cc1)=N2 (stereo not drawn)	0.184	74.4*	5.2	42.3
COc1ccccc1CNC(=O)CN1C2CCC1CC(O)(c1ccccn1)C2 (stereo not drawn)	·	·	·	-15.8
O=C(O)C[C@@H]1OCC=C2CN3CC[C@]45c6ccccc6N[C@H]4[C@H]1[C@H]2C[C@H]35	·	·	50.9*	0.6
C[C@]12CC[C@@H]3[C@H](CCC4=CC(=O)CC[C@]43C)[C@]1(O)CC[C@@]2(O)C(=O)CO	·	·	55.3*	-3.3
C[C@]12CC[C@@H]3c4ccc(O)c(O)c4CC[C@H]3[C@@H]1CC[C@@H]2O	0.0174	-5.0	89.0*	-23.7
COc1cccc(CN2CCN(C(=O)COc3ccc(C)cc3)CC2)c1OC	·	·	6.2	-21.3
Cc1ccc(C2=CCN(CC(=O)Nc3nc4ccccc4s3)CC2)o1	·	·	17.9	-76.5
COc1cc(O)c(C(=O)O)c(-c2cc(O)c(O)cc2C)c1	-0.0978	·	76.6*	23.1
CC1(C)C[C@H]2C=C(C=O)[C@]3(C=O)C[C@]3(C)[C@H]2C1	-2.99	0.1	88.3*	-34.4
CCCc1nc2ccccc2c(=O)n1-c1ccc(Cl)cc1	·	·	10.5	25.1
CC1Oc2cc3c(-c4c(O)cc(O)c5c(O)c6c(cc45)OC(C)C(C)C6=O)c(O)cc(O)c3c(O)c2C(=O)C1C (stereo not drawn)	5.02	42.7*	15.7	-28.4
O=C1NC(=O)C(=Cc2ccc(N3CCOCC3)cc2)C(=O)N1	-0.233	-4.5	7.1	-20.8
CCCCCP(=O)(O)c1ccccc1	0.0394	-4.1	5.9	21.7
CCOC(=O)C1C(C)C2C(=O)C=CCC2N1C (stereo not drawn)	·	·	7.2	53.6
C=CCn1ncc(CN2C3CCC2CC(O)(c2nccn2C)C3)c1C (stereo not drawn)	·	·	6.8	-8.6
COc1ccc2c(c[n+](C)c3c4cc5c(cc4ccc23)OCO5)c1OC	·	·	117.8*	-26.4
C[C@@H]1CC[C@@H]2N(C1)C[C@@H]1[C@](O)([C@H](O)C[C@]3(O)[C@H]4CC[C@@H]5[C@]6(O)O[C@@]4(C[C@@]13O)[C@@]5(C)CC[C@H]6O)[C@@]2(C)O	·	·	47.8*	11.3
O=C1NC(=O)N(c2ccc3c(c2)OCO3)C(=O)/C1=C/c1ccsc1	-1.16	-23.7	4.3	-34.4
CN1/C(=C\C=C\C2=[N+](C)c3ccc4ccccc4c3C2(C)C)C(C)(C)c2ccccc21	-6.01*	·	114.4*	-45.7
SMILES	KCC2 mod	S1P3 antag	PGE2 EP2 inh	EP2 mod
COCCc1ncc(CN2C3CCC2CC(O)(c2ccccc2OC)C3)cn1 (stereo not drawn)	·	·	7.4	-20.2
C[N+](C)(C)CC1Cc2ccccc2O1 (stereo not drawn)	·	·	4.7	-8.0
CCn1nc(-c2ccccc2)nc2c(=O)n(C)c(=O)nc1-2	0.985	103.2*	42.6*	-88.4
C#CC1(O)CCC2C3CCC4=CC(=O)CCC4(C)C3CCC21C (stereo not drawn)	·	·	19.2	-10.7
O=C1NC(=O)C(=Cc2ccc(Br)s2)C(=O)N1	·	·	115.2*	-91.8
CCn1c(C)cc(/C=C2\C(=O)NC(=O)N(c3ccccc3C)C2=O)c1C	-0.755	-8.6	5.7	-17.4
CN(C)CCN(Cc1ccc(F)cc1)C(=O)Cc1nn(C)c(=O)c2ccccc12	·	·	4.2	-25.7
COc1ccc2c(c1OC)C(=O)O[C@H]2[C@H]1c2cc3c(cc2CCN1C)OCO3	·	·	10.8	-26.9
FC(F)(F)c1nc2ccc(SSc3ccc4nc(C(F)(F)F)[nH]c4c3)cc2[nH]1	·	·	78.9*	21.0
